SMILES strings stand for the structures.

Here are results for six compounds from PubChem BioAssay.

This assay deals with Pro-neuregulin-1, membrane-bound isoform (Homo sapiens) (UniProt Q02297). In words: small molecules binding neuregulin-1 protein – biochemical, small-molecule microarray, fluorescence 635/667, psychiatric disease protein project, primary screen (AID 1075).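 Further: score combines 667 nm spot fluorescence with signal to noise.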 To be noted: NRG1 binding, 635 nm fluorescence, higher = more signal.
Chain of Pro-neuregulin-1, membrane-bound isoform (Homo sapiens) (Q02297 whole entry, looked up, canonical isoform): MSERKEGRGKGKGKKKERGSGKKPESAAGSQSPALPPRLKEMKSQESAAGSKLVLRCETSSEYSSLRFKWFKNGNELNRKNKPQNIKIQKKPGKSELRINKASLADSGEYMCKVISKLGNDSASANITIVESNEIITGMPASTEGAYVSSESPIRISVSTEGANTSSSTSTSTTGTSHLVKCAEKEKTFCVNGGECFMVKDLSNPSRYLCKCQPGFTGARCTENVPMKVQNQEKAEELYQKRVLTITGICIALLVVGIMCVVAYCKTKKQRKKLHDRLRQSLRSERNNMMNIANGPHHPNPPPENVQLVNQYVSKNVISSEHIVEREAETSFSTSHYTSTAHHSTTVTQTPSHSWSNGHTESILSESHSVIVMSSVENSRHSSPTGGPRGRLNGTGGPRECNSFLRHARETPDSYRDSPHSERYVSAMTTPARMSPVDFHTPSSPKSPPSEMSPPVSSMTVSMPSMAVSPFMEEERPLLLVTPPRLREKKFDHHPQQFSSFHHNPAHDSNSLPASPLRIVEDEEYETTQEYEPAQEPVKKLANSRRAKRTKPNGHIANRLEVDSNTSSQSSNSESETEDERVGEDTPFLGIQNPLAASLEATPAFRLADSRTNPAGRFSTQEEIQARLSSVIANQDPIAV
As for `CCC(CC)C(O)C1C=CC2C(=O)N(c3ccccc3)C(=O)C2N1Nc1ccc(C(C)C)cc1` (stereo unspecified), the composite z-score was found to be 1.23.
As for `C=C(C)C1CCC(C(O)C2C=CC3C(=O)N(C)C(=O)C3N2N2CCCCC2)CC1` (stereo unspecified), the composite z-score came to 1.45.
For the compound `O=C1NC(=O)C2C1C=CC(C(O)c1cccc3ccccc13)N2Nc1ccc(Cl)cc1Cl` (stereo unspecified), the composite z-score came out at 1.53.
As for `C=CCOC(=O)[C@H]1[C@@H]2C(=O)O[C@@H](c3ccccc3)[C@@H](c3ccccc3)N2[C@@H](c2ccc(OCCOC(=O)[C@@H]3C[C@@H]4C(=O)N[C@@H](CCCCN(C)C)C(=O)N4[C@@H]3c3ccc(O)cc3)cc2)[C@]12C(=O)Nc1ccccc12`, the composite z-score turned out to be 0.965.
With `CCOC(=O)C1=CC[C@@H](c2ccccc2C(F)(F)F)N(S(=O)(=O)c2ccc(C)cc2)[C@H]1c1ccc(C#N)cc1` the figure was 0.988.
Turning to `CCCNC(=O)[C@@H]1c2ccccc2C(=O)N(C(C)C)[C@H]1c1ccc(CO)cc1`, the composite z-score was 1.23.
